Ba/F3 V617F tox: lowers viability of Ba/F3 cells expressing EpoR and JAK2V617F; ATP luminescence; inhibition, % at 5.6 µM; hit rate 1.1% among 220,000;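 active = inhibition above the campaign mean plus 3 SD over all tested compounds, cut at about 24% in these data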;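 also: cytokine-independent growth of Ba/F3 cells driven by EpoR plus mutant JAK2; 0% = DMSO-treated cells and 100% = JAK inhibitor I control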
APP 5UTR inh: APP translation inhibition | SH-SY5Y APP 5'UTR-luciferase reporter, luminescence | hit rate 0.82% among 190,000 | inhibition, % at 2 µM | AID 1285;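 active = inhibition above a set limit, derived from the sample mean plus 3 SD, cut at about 45% in these data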
aSyn 5UTR inh: MLPCN primary screen, SNCA 5' untranslated region | hit rate 0.82% among 300,000 | inhibition, % (tested at 7.5 µM) | alpha-synuclein 5'UTR reporter, inhibitor activity; in the data active = inhibition above about 60%;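 also: H4 neuroglioblastoma cells stably carrying SNCA 5'UTR luciferase fusion; 0% = DMSO wells and 100% = positive control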
BaF3 parental: counter-screen for JAK2V617F inhibitors: parental Ba/F3 viability inhibitors. CellTiter-Glo ATP luminescence. hit rate 1.1% among 220,000. inhibition, % at 5.6 µM;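 active = inhibition above a per-campaign cutoff, the mean inhibition of all tested compounds plus 3 SD, cut at about 27% in these data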;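 also: 0% = DMSO wells and 100% = JAK Inhibitor I control wells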
KLF5 inh: inhibitors of KLF5 expression | DLD-1 KLF5 promoter-luciferase reporter, luminescence | inhibition, % at 5 µM | hit rate 0.23% among 290,000;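 active = inhibition above a per-plate limit of that plate's mean compound inhibition plus 3 SD, cut at about 60% in these data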;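 also: 0% = DMSO wells and 100% = LY294002 at 200 µM; higher means less KLF5 promoter-driven luciferase light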
IEC-6 tox-1: kills IEC-6 intestinal cells in KLF5 counter-screen; IEC-6 cytotoxicity, luminescence viability; inhibition, % at 5 µM; hit rate 0.78% among 290,000; AID 1825;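 also: 0% = plate median of test compound wells and 100% = cytotoxic reference compound wells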
KLF5 inh confirm: confirmation of KLF5 inhibitors; shares compounds with KLF5 inh; DLD-1 KLF5 promoter firefly luciferase reporter, luminescence; inhibition, % at 4 µM; hit rate 79% among 610;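 active = inhibition above a set limit taken from the earlier primary screen, cut at about 63% in these data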;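 also: 0% = DMSO wells and 100% = LY294002 at 200 µM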
IEC-6 tox-2: rat IEC-6 cytotoxicity, KLF5 inhibitor counter-screen; IEC-6 rat intestinal cells, viability luminescence; inhibition, % at 4 µM; hit rate 56% among 610; shares compounds with KLF5 inh; AID 1905; in the data active = inhibition above about 23%;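 also: cells exposed to compounds for 48 hours before viability read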
IEC-6 tox confirm: IEC-6 cytotoxicity, confirmation assay; shares compounds with IEC-6 tox-1; IEC-6 rat intestinal epithelial viability, luminescence; inhibition, % at 5 µM; hit rate 63% among 1,900; AID 1907;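 also: 0% = vehicle and 100% = reference cytotoxic drug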
* = called active by the depositor; . = no result shown. Rows were chosen to be rich in hits. Some 2.2% of all compounds tested hit in one or more screens of this group. Rule as the data show it, unless noted: active = inhibition above about 22%; inactive = the rest.

SMILES	Ba/F3 V617F tox	APP 5UTR inh	aSyn 5UTR inh	BaF3 parental	KLF5 inh	IEC-6 tox-1	IEC-6 tox confirm	others
Cc1c2ccncc2c(C)c2c1[nH]c1ccccc12	83.6*	66.9*	114.1*	73.8*	4.0	48.7*	49.1*
C/C=C(\C)C(=O)N[C@@H](c1ccccc1)[C@@H](O)C(=O)O[C@H]1C[C@@]2(O)[C@@H](OC(=O)c3ccccc3)C3[C@](C)(C(=O)[C@H](OC(C)=O)C(=C1C)C2(C)C)[C@H](O)C[C@H]1OC[C@@]31OC(C)=O (stereo partly drawn)	.	.	109.7*	.	63.9*	88.5*	79.3*	KLF5 inh confirm=86.5*;IEC-6 tox-2=70.8*
CC1=CC(=C2C(=O)NC(=O)NC2=O)C=C(C(F)(F)F)N1Cc1ccccc1	3.1	-1.0	20.0	4.8	3.3	2.0	.
CCCCOCCCN1C(C)=CC(=C2C(=O)NC(=S)NC2=O)C=C1C	-2.4	.	14.7	-3.4	-19.0	-2.8	.
Cc1c(C(=O)C(=O)N2CCC3(CC2)OCCO3)c2ccccc2n1C	1.3	2.9	12.6	5.9	-33.4	-6.5	.
CC(=O)O[C@@]12CO[C@@H]1C[C@@H](O)[C@@]1(C)C(=O)[C@H](O)C3=C(C)[C@@H](OC(=O)[C@H](O)[C@@H](NC(=O)c4ccccc4)c4ccccc4)C[C@@](O)([C@@H](OC(=O)c4ccccc4)C12)C3(C)C (stereo partly drawn)	.	.	113.4*	.	76.4*	90.5*	81.4*	KLF5 inh confirm=86.7*;IEC-6 tox-2=72.3*
C=CCc1cc(C=C2C(=O)N(C)C(=O)N(C)C2=O)cc(OCC)c1OCc1ccccc1	2.7	9.3	10.6	8.5	0.4	5.5	.
COc1ccccc1Oc1c(C)oc2cc(OC(=O)N(C)C)ccc2c1=O	.	.	5.0	.	4.6	-3.6	.
Cc1ccc(Cn2cc(C=O)c3ccccc32)cc1	.	.	47.7	.	1.5	-1.7	.
COc1ccc(CNCCc2c(C)[nH]c3ccc(OC(F)(F)F)cc23)c(OC)c1	.	.	90.5*	.	-11.9	37.8*	22.1*
CCn1c(C)c(C(=O)O)c2cc(OC)ccc21	0.6	12.6	11.7	2.3	6.6	2.2	.
c1ccc(-c2cc(-c3ccccc3)[n+](-c3ccccc3)c(-c3ccccc3)c2)cc1	99.4*	.	-0.9	96.6*	38.8	47.4*	47.0*
Cc1ccc(-c2cc(-c3ccc(C)cc3)[n+](C)o2)cc1	91.1*	-20.0	-1.5	73.1*	-16.2	25.1*	22.6*
CC/C=C/CC(=O)N[C@@H](c1ccccc1)[C@@H](O)C(=O)O[C@H]1C[C@@]2(O)[C@@H](OC(=O)c3ccccc3)C3[C@](C)(C(=O)[C@H](OC(C)=O)C(=C1C)C2(C)C)[C@@H](O)C[C@H]1OC[C@@]31OC(C)=O (stereo partly drawn)	.	.	77.4*	.	48.8	91.7*	85.8*
O=[N+]([O-])NC1=NCCN1Cc1ccc(Cl)nc1	.	.	32.1	.	-21.6	48.5*	3.6
CCC(C)C(=O)N[C@@H](c1ccccc1)[C@@H](O)C(=O)O[C@H]1C[C@@]2(O)[C@@H](OC(=O)c3ccccc3)C3[C@](C)(C(=O)[C@H](OC(C)=O)C(=C1C)C2(C)C)[C@@H](O)C[C@H]1OC[C@@]31OC(C)=O (stereo partly drawn)	.	.	103.3*	.	55.6	91.7*	81.5*
C=CCn1c(O)c(C(C)=Nc2cccc(C(F)(F)F)c2)c(=O)[nH]c1=O	-0.4	.	-13.5	-8.9	-48.9	-8.4	.
COc1ccc2[nH]c(C)c(CCNCc3cc(OC)c(OC)c(OC)c3)c2c1	3.5	-2.3	-3.5	7.2	-11.6	3.5	.
O=c1c2ccc(Cl)cc2[nH]c(=S)n1-c1cccnc1	3.1	-3.8	-8.4	0.0	-6.9	2.5	.
CC12CC[C@H]3[C@@H](CCC4(O)C[C@H](O)CCC34/C=N/NC(=O)c3ccccc3Cl)C1(O)CCC2C1=CC(=O)OC1 (stereo partly drawn)	-0.6	.	7.9	-1.5	-38.1	-0.4	.
Cc1nc2ccccc2c(=O)n1-c1ccc(Br)cn1	24.7*	.	-176.1	50.8*	-31.3	22.1*	-1.7

High-throughput results from PubChem.
